{"source": "PubChem BioAssay AID2314", "about": "(National Center for Advancing Translational Sciences (NCATS), 2010)", "note": "Out of some 300,000 compounds screened, about 37,000 (12%) were called active. Only a selection was taken, and actives are over-represented in it overall. A number with no mark means an inactive call. Cut-off read from the data, not from the text of the source: active = max response mostly above about 13% (no sharp cut-off); inactive = mostly below about 14%."}
{"assay": "Cycloheximide Counterscreen for Small Molecule Inhibitors of Shiga Toxin; note: read at 38.3 µM for the half of the compounds with a filed dose; 0% is about no effect", "settings": "cell reporter, cycloheximide protein synthesis inhibition counterscreen; hits give high values"}
{"smiles": "Cc1c(C(=O)N2CCN(c3ccc(F)cc3)CC2)oc2c1C(=O)CCC2", "max response": "-3.49%"}
{"smiles": "CCOC(=O)C1CCN(C(=O)c2ccccc2N(C)S(=O)(=O)c2ccccc2)CC1", "max response": "-2.92%"}
{"smiles": "Cc1c(Br)c([N+](=O)[O-])nn1CC(=O)N1CCN(Cc2ccccc2)CC1", "max response": "14.4% (active)"}
{"smiles": "O=C1NCC(=O)N(Cc2ccccc2)/C1=C/c1ccccc1", "max response": "-7.39%"}
{"smiles": "CC1CC(C)CN(C(=O)C2CC(=O)N(c3ccc(F)cc3)C2)C1", "note": "(stereo not drawn)", "max response": "-5.15%"}
{"smiles": "O=C1CCC(=O)N1c1ccc(NCCc2ccccc2F)c([N+](=O)[O-])c1", "max response": "21.6% (active)"}
{"smiles": "N=c1n(CCc2ccccc2)c2ccccc2n1Cc1ccccc1F", "max response": "-8.79%"}
{"smiles": "CC1=C(C(=O)OCC2CCCCC2)C(c2ccc(F)cc2)NC(=O)N1", "note": "(stereo not drawn)", "max response": "-1.88%"}
{"smiles": "CCN(CC)C(=O)CSc1nnc(-c2ccc(S(=O)(=O)NCc3ccccc3Cl)cc2)o1", "max response": "-0.581%"}
{"smiles": "CC1CCN(CC(=O)c2c[nH]c3ccccc23)CC1", "max response": "22.4%"}
{"smiles": "Cc1cccc(N2C(=O)C3C(c4ccccc4)OC4(C(=O)c5ccccc5C4=O)C3C2=O)c1", "note": "(stereo not drawn)", "max response": "7.54%"}
{"smiles": "O=C(CCn1c(SCC(=O)c2ccccc2)nc2ccccc2c1=O)NCc1ccc(F)cc1", "max response": "-3.48%"}
{"smiles": "CCc1ccc(N2CC(C(=O)Nc3ccc(S(=O)(=O)Nc4nccs4)cc3)CC2=O)cc1", "note": "(stereo not drawn)", "max response": "-3.18%"}
{"smiles": "CCCn1c(C)cc(/C=C(\\C#N)C(=O)OCC(=O)Nc2cc(OC)c(OC)c(OC)c2)c1C", "max response": "31.9% (active)"}
{"smiles": "O=c1oc2ccccc2cc1-c1csc(Nc2ccc(O)cc2)n1", "max response": "46% (active)"}
{"smiles": "CCCOc1ccc(-c2nc(N)n[nH]2)cc1", "max response": "27.8% (active)"}
{"smiles": "Oc1ccccc1C=NC1CCCCC1N=Cc1ccccc1O", "note": "(stereo not drawn)", "max response": "6.63%"}
{"smiles": "COc1ccc(S(=O)(=O)N2CCC(C(=O)NCCC(=O)NCc3cccc(OC)c3)CC2)cc1", "max response": "-2.91%"}
{"smiles": "COc1cc(OC)cc(-c2nnc(N(C)C(=O)c3ccncc3)s2)c1", "max response": "-2.59%"}
{"smiles": "COc1ccc(OC)c(/C(C)=N\\NC(=O)c2cc3cc(Cl)ccc3n2C)c1", "max response": "-5.13%"}
{"smiles": "Cc1cc(C)nc(NC(=O)c2cccc([N+](=O)[O-])c2)c1", "max response": "-2.71%"}
{"smiles": "CNC(=S)N/N=C/c1ccc(OCc2ccccc2)c(Br)c1", "max response": "-5.52%"}
{"smiles": "CC1CCC(N2CC(=O)N(Cc3ccc4c(c3)OCO4)C(c3ccc(F)cc3)C2=O)CC1", "note": "(stereo not drawn)", "max response": "-2.2%"}
{"smiles": "CN(C)c1ccc(-n2cccc2/C=N/n2cnnc2)cc1", "max response": "36.3% (active)"}
{"smiles": "Cc1c(C=O)c2ccccc2n1CCOc1ccccc1", "max response": "11.4%"}
{"smiles": "CCc1cc2c(N3CCN(c4nnc(CC)s4)CC3)ncnc2s1", "max response": "-4.57%"}
{"smiles": "O=C(/C=C/c1ccc2c(c1)OCO2)NCc1ccc(F)cc1", "max response": "9.99%"}
{"smiles": "NC(=O)C1CC(=O)N(c2ccc(OCC(=O)NCc3ccccc3)cc2)C1", "note": "(stereo not drawn)", "max response": "-2.39%"}
{"smiles": "CC1CC(C)CN(CCCNC(=O)Cn2ncc3c([nH]c4ccccc43)c2=O)C1", "note": "(stereo not drawn)", "max response": "-2.29%"}
{"smiles": "Cc1ccsc1C(=O)N[C@@H](C)c1nnc2ccccn12", "max response": "-2.38%"}
{"smiles": "CC(CNC(=O)c1ccc(Br)o1)NC(=O)c1ccc(Br)o1", "note": "(stereo not drawn)", "max response": "-3.59%"}
{"smiles": "COc1cc(CC(=O)NCc2cccs2)cc(OC)c1OC", "max response": "0.388%"}
{"smiles": "C=CCN(c1ccc(Cl)cc1)S(=O)(=O)c1cccc(C(=O)OCC(=O)N(C)C)c1", "max response": "-6.49%"}
{"smiles": "O=c1[nH]c(-c2cccs2)nc2ccccc12", "max response": "20%"}
{"smiles": "COc1ccc(S(=O)(=O)N(C)CC(=O)NCCCN2CCOCC2)cc1Cl", "max response": "-1.58%"}
{"smiles": "COc1ccc(CC(=O)N/N=C(\\C)c2ccccn2)cc1", "max response": "-3.12%"}
{"smiles": "CC1CCCCN1CCCNC(=O)Cn1ncc2c([nH]c3ccccc32)c1=O", "note": "(stereo not drawn)", "max response": "-1.43%"}
{"smiles": "CS(=O)(=O)N(CC(=O)N1CCCCCC1)c1cccc(Cl)c1Cl", "max response": "-2.66%"}
{"smiles": "COc1ccc(CN(C(=O)c2cccs2)c2nccs2)cc1OC", "max response": "-2.68%"}
{"smiles": "CC(=O)Cc1nsc(NC(=O)c2csc3c2CCCC3)n1", "max response": "16.6% (active)"}
{"smiles": "CCOC(=O)c1ccc(COC(=O)c2cc(=O)[nH]c3ccccc23)o1", "max response": "-2.02%"}
{"smiles": "COc1ccc(CNc2ccc3c(c2)CCC3)cc1OC", "max response": "28.7% (active)"}
{"smiles": "CCc1ccc(CNC(=O)CCc2nc(-c3cccs3)no2)cc1", "max response": "-4.69%"}
{"smiles": "CC1(C(=O)NCCc2c[nH]c3ccccc23)C=CC2(CCCCC2)N1C(=O)c1ccccc1", "note": "(stereo not drawn)", "max response": "17.5%"}
{"smiles": "COc1ccc(N(CC(=O)Nc2cc(OC)cc(OC)c2)S(=O)(=O)c2c(C)n[nH]c2C)cc1", "max response": "-1.21%"}
{"smiles": "CCNc1nc(NCC)nc(N/N=C/c2ccc(O)c(OC)c2)n1", "max response": "7.49%"}
{"smiles": "COc1cc(OC)cc(C(=O)OCC(=O)Nc2ccc(F)cc2F)c1", "max response": "1.53%"}
{"smiles": "O=C1CCCCC1C(=O)c1ccccc1", "note": "(stereo not drawn)", "max response": "12.6%"}
{"smiles": "CN(C(=O)CSc1nnnn1-c1ccccc1)C1CCCCC1", "max response": "17.1% (active)"}
{"smiles": "COc1cc(C(=O)OCc2ccc([N+](=O)[O-])cc2)cc(OC)c1OC", "max response": "-1.24%"}
{"smiles": "CCc1nnc(NC(=O)CCC(=O)N2CCN(c3cc(C)ccc3C)CC2)s1", "max response": "-5.72%"}
{"smiles": "CCOC(=O)c1c(N=CN(C)C)c(C#N)c2n1CCCC2", "max response": "-4.22%"}
{"smiles": "CCOc1cccc2c1OC1(CCCCC1)N1N=C(c3cccnc3)CC21", "note": "(stereo not drawn)", "max response": "40.7% (active)"}
{"smiles": "COC(=O)C(=Nc1ccccc1)/C(C(=O)C(=O)N(C)c1ccccc1)=C(\\O)c1ccc(Cl)cc1", "max response": "23.6% (active)"}
{"smiles": "COc1ccc(Nc2nc(-c3ccccc3)cs2)cc1", "max response": "46.6% (active)"}
{"smiles": "O=C(Cc1ccccc1)Nc1ccc(NC(=O)c2cccnc2)cc1", "max response": "-2.68%"}
{"smiles": "COc1ccc(S(=O)(=O)N(CC(=O)N/N=C/c2ccc(C(=O)O)cc2)Cc2ccccc2)cc1OC", "max response": "-6.63%"}
{"smiles": "CCN(CC(=O)N1CCCC1)S(=O)(=O)c1ccc(F)cc1", "max response": "-0.599%"}
{"smiles": "COc1cccc(Cn2cc(/C=N/NC(=O)c3cc(O)cc(O)c3)c3ccccc32)c1", "max response": "7.8%"}
{"smiles": "CCOC(=O)n1c(SCC(=O)N(CC)CC)nc2ccccc21", "max response": "0.246%"}
{"smiles": "Cc1nn(CC(=O)Nc2ccc3c(c2)OCO3)c(C)c1[N+](=O)[O-]", "max response": "0.353%"}
{"smiles": "O=C(/C=C/c1ccc(F)cc1)NC(=S)NNC(=O)c1cccnc1", "max response": "-1.85%"}
{"smiles": "COc1ccc(NC(=O)C2CCCN(S(=O)(=O)c3cccc4cccnc34)C2)cc1", "note": "(stereo not drawn)", "max response": "-0.912%"}
{"smiles": "COc1ccc(C2(CNC(=O)C(c3ccccc3)c3ccccc3)CCOCC2)cc1OC", "max response": "4.44%"}
{"smiles": "O=C(CSc1cccc[n+]1[O-])NCCCc1ccccc1", "max response": "10.3%"}
{"smiles": "CCC(C)(C)NC(=O)C(c1ccc(OC)cc1)N(C(=O)CCC(=O)Nc1cc(C)on1)c1ccc(OC)cc1OC", "note": "(stereo not drawn)", "max response": "-1.05%"}
{"smiles": "CC(C)C[C@H]1CN=C(Nc2ccccc2)N1CC1CCCCC1", "max response": "-4.32%"}
{"smiles": "O=C(c1ccc(Cn2cc([N+](=O)[O-])cn2)o1)N1CCCC1", "max response": "-2.92%"}
{"smiles": "O=C(N/N=C/c1ccccn1)c1cccnc1", "max response": "17.5% (active)"}
{"smiles": "COc1cccc(-n2c(SCC(=O)c3c[nH]c4ccccc34)nc3ccccc3c2=O)c1", "max response": "-2.32%"}
{"smiles": "S=C(NCCc1ccccc1)Nc1ccccc1", "max response": "52.7% (active)"}
{"smiles": "O=C(Cc1ccccc1)N1CCN(S(=O)(=O)c2ccc([N+](=O)[O-])cc2)CC1", "max response": "-3.27%"}
{"smiles": "N#Cc1ccsc1NC(=O)CN1CCN(S(=O)(=O)c2cc(Cl)ccc2Cl)CC1", "max response": "-2.08%"}
{"smiles": "COc1ccccc1-n1c(O)c(C=NC2CC2)c(=O)[nH]c1=O", "max response": "-4.22%"}
{"smiles": "CCCCn1c(O)c(C(CC)=NCc2ccco2)c(=O)[nH]c1=O", "max response": "-4.03%"}
{"smiles": "NS(=O)(=O)c1ccc(CCNC(=O)CNC(=O)Cc2ccccc2)cc1", "max response": "4.6%"}
{"smiles": "CCc1ccccc1NC(=O)[C@@H]1CCC(=O)N1C1OC(=O)c2c1ccc(OC)c2OC", "note": "(stereo partly drawn)", "max response": "-2.07%"}
{"smiles": "CCN(C(=O)COC(=O)c1ccc(COc2ccc3c(C)cc(=O)oc3c2)cc1)C1CCS(=O)(=O)C1", "note": "(stereo not drawn)", "max response": "21.1% (active)"}
{"smiles": "COc1ccc(C2=NS(=O)(=O)N(C)C(C(=O)NC(C)c3ccccc3)=C2)cc1", "note": "(stereo not drawn)", "max response": "-2.97%"}
{"smiles": "O=C(/C=C/c1ccc(Cl)cc1)NCCCn1ccnc1", "max response": "13.1% (active)"}
{"smiles": "COc1ccc(C(C[N+](=O)[O-])n2nc(C)cc2C)cc1", "note": "(stereo not drawn)", "max response": "-0.331%"}
{"smiles": "CC(C)(C)OC(=O)N1CCC(NC(=O)c2[nH]cnc2C(=O)N[C@@H](Cc2ccccc2)C(=O)OCc2ccccc2)CC1", "max response": "-1.27%"}
{"smiles": "O=C(COc1ccc2c(c1)CCC2)N1CCN(c2ccc(F)cc2)CC1", "max response": "-1.09%"}
{"smiles": "Cc1cnc(C)c(N2CCN(C(=O)C3CCC(=O)N(CCc4cccc(F)c4)C3)CC2)n1", "note": "(stereo not drawn)", "max response": "-0.816%"}
{"smiles": "O=C(Nc1cccc2cccnc12)C(F)(F)F", "max response": "-1.21%"}
{"smiles": "O=C(Nc1ccncc1)Nc1ccc(F)cc1", "max response": "21.6% (active)"}
{"smiles": "NS(=O)(=O)c1ccc(CCNC(=O)c2ccc([N+](=O)[O-])cc2[N+](=O)[O-])cc1", "max response": "-3.47%"}
{"smiles": "O=CN1CCN(C2CC(=O)N(c3ccc4c(c3)OCO4)C2=O)CC1", "note": "(stereo not drawn)", "max response": "11.4%"}
{"smiles": "COc1ccc(NC(=O)c2cc(-c3ccc(C)cc3)on2)cc1", "max response": "2.42%"}
{"smiles": "O=C(C1=C[C@H](c2ccc(C(F)(F)F)cc2)C[C@H](OCc2ccc(CO)cc2)O1)N1CCN(Cc2ccccc2)CC1", "max response": "-1.19%"}
{"smiles": "Clc1ccc(-c2cc(-c3ccccn3)on2)c(Cl)c1", "max response": "29.5% (active)"}
{"smiles": "CCN(CC)CCN1C(=O)C(=O)/C(=C(/O)c2ccc(OC)c(OC)c2)C1c1ccccn1", "note": "(stereo not drawn)", "max response": "17.9% (active)"}
{"smiles": "O=C(CCCC(=O)N1CCN(c2cccc(Cl)c2)CC1)c1ccccc1", "max response": "19.7% (active)"}
{"smiles": "Fc1cccc(Cl)c1CSc1ccc(-c2ccco2)nn1", "max response": "39% (active)"}
{"smiles": "Cc1c(CN2CCC(CO)(CCOc3ccccc3)CC2)[nH]c2ccc(Cl)cc12", "max response": "-1.37%"}
{"smiles": "Cn1c(=O)c2c(-c3cccc(Br)c3)c(C#N)c(N)nc2n(C)c1=O", "max response": "1.41%"}
{"smiles": "CN(Cc1ccccc1)C(=O)COC(=O)c1ccccc1Nc1ccccc1", "max response": "-1.45%"}
{"smiles": "O=C(Nc1ccc(Cl)cc1)/C(=C1\\CCCN1)[N+](=O)[O-]", "max response": "5.78%"}
